These results are taken from PubChem BioAssay AID686971 (National Center for Advancing Translational Sciences (NCATS), 2013).

Hit rate of the full screen: of about 360,000 compounds, about 7,500 (2.1%) were called active. Another 8% or so got no clear call; they are omitted. The sample holds actives, similar compounds and a random draw of the others, so the mix is not that of the screen. More than one record can exist for a structure, and the calls need not agree. Values without a mark were called inactive. Calls come from the whole dose curve; as a rule, active = well fitted cell-killing curve with a large enough effect; inconclusive = small, poorly fitted or top-dose-only effect, or effect the other way, or another doubt; inactive = no such curve, though single readings can be large or run the other way.
Potency is the fitted concentration of half-maximal effect.

The nature of this experiment: qHTS for induction of synthetic lethality in tumor cells producing 2HG: qHTS for the HT-1080-IDH1KD cell line. Conditions: HT-1080 IDH1 knockdown viability, ATP luminescence, 48 h; series mostly up to 46.1 µM; activity, negative = toxicity: at the top concentration. An excerpt:
Unbiased genomic sequencing for 22 glioma genomes found recurrent mutation of IDH1 on chromosome 2q33, a gene encoding the cytosolic isoform of IIDH1 associated with the tri-carboxylic acid cycle (TCA) that catalyzes the oxidative decarboxylation of isocitrate, yielding alpha-ketoglutarate and CO2 via NADP+ to NADPH conversion. Subsequent studies confirmed the recurrent IDH mutations in up to 70% of secondary gliomas and in 10% of AML cases. In addition, the somatic mutation of cancer-associated IDH1 is a point mutation resulting in various amino-acid substituents at Arginine132 (IDH1 R132), a key residue found in the enzyme's active site that when mutated, results in the loss-of-function in metabolizing isocitrate but confers a gain-of-function to produce the oncometabolite 2-hydroxyglutarate (2HG). This in effect defines IDH1 as an oncogene and provides an extraordinary opportunity to discover chemical probes against mutant IDH1 that may translate into much needed new therapies for glioma and AML patients.
This assay aims to perform a synthetic-lethal screen for chemical probes specific for 2HG-producing tumor cells using matched paired cell lines (1) HT-1080-NT fibrosarcoma cell line that overproduces 2HG and (2) HT-1080-IDH1KD cell line which has IDH1 expression knocked-down. Desirable compounds are toxic to the NT fibrosarcoma cell line but not to the IDH1KD cell line. The data in this AID corresponds to the results of the qHTS against the HT-1080 IDH1KD cell line.
[1] Dang L, Jin S, Su SM. IDH mutations in glioma and acute myeloid leukemia. Trends of Mol Med. 2010; 16(9): 387-97.
[2] Dang L et al. Cancer-associated IDH1 mutations produce 2-hydroxyglutarate. Nature. 2010; 465(7300):966.
Molecular Libraries Probe Production Centers Network [MLPCN]
NIH Chemical Genomics Center [NCGC]
Assay Submitter (PI): Lenny Dang Ph.D., Agios Pharmaceuticals
Suspensions of trypsinized HT-1080-IDH1KD cells were dispensed into white, tissue culture-treated, solid 1536-well plates at 5uL/well (750 cells/well final concentration) in RPMI medium supplemented with 5% FBS. Plates were incubated at 37 degrees C for 2 hours, after which 23 nL of compounds or DMSO were delivered to each well using a pin tool. Plates were then incubated at 37 degrees C for an additional 48 hours. CellTiter-Glo viability reagent (Promega) was dispensed into wells (2.5uL/well) and incubated at room temperature for 10 minutes. The plates were measured on a PerkinElmer ViewLux plate reader for luminescent signal (clear filter, 1 sec exp.). DMSO-treated control wells and media-only (no cells) control wells were used to normalize %Activity of identified toxic compounds; DMSO-treated wells corresponded to 0%Activity (100% viability), while media-only controls were used to normalize 100%Activity (0% viability). To minimize variability between cell lines, both HT-1080-NT and HT-1080-IDH1KD lines were dispensed and treated with identical compound series in single batches.
Concentration-response curves were fitted to the signals arising from the resulting luminescence. The concentration-effect curves were then classified based on curve quality (r2), response magnitude and degree of measured activity, and compounds were subsequently categorized based on their curve class.
On the technique in general: In qHTS, concentration-response curves come from the screen itself.
Consider `C[C@]12CC[C@H](O)C[C@H]1CC[C@@H]1C2CC[C@]2(C)[C@@H](C3=CC(=O)OC3)[C@@H](O)C[C@]12O` (stereo not given in full), for which the Potency is 3.66 µM (active).

Take `C[C@]12CCCCC1=CC(=O)C1C2CC[C@@]2(C)C1C[C@@H](F)[C@@H]2O` (stereo not given in full): the “activity, negative = toxicity” value is -0.58%.

Regarding `c1ccc(C(CN2CCCCC2)c2ccccc2)cc1`, the “activity, negative = toxicity” value is 14.8%.

Take `COc1ccc(N2C(=O)/C(=C/c3ccco3)C(=O)NC2=S)cc1`: the “activity, negative = toxicity” value was 1.76%.

Turning to `COP(=O)(NS(=O)(=O)c1ccccc1)OC`, the “activity, negative = toxicity” value is 9.88%.

Consider `CNC(=O)O/N=C(\N)Cc1csc2ccccc12`, for which the “activity, negative = toxicity” value is -5.52%.

Take `CCC(C)(O)C(=O)OC1C(=O)OC2CC3C(C)=CC(=O)C(O)C3(C)C3C4(O)OCC23C1C(C)C4O` (stereo not given): the Potency was 0.0411 µM (active).

Regarding `Cc1cc(C)cc(NC(=S)NC2CC3CCCC(C2)N3Cc2cccs2)c1` (stereo not given), the Potency was 12.6 µM (active).

As to `CN1C2C=C(N(C(=O)c3ccc(Cl)cc3)c3ccccc3)CC1CC2` (stereo not given), the activity, negative = toxicity is -4% [at 9.24 µM].

Consider `C=CCN1C(=O)C2(C(C(=O)OCC)=C(N)Oc3c2c(=O)oc2ccccc32)c2ccccc21` (stereo not given), for which the “activity, negative = toxicity” value is 6.5%.

As for `CCN1CC2C3CCC(C)(O3)C2C1` (stereo not given), the “activity, negative = toxicity” value is 13%.

Regarding `CC(=O)OC1C2(CC3N4C(=O)C5(CO)SSC4(CC31O)C(=O)N5C)OC(C)C(C)(C)C2=O` (stereo not given), the Potency was 0.58 µM (active).

Turning to `CC1([N+](=O)[O-])COP(=O)(Nc2ccc(F)cc2)OC1` (stereo not given), the “activity, negative = toxicity” value is 2.49%.

With `CN1CCc2cc3c(cc2[C@H]1[C@@H]1OC(=O)c2c1ccc1c2OCO1)OCO3`, the “activity, negative = toxicity” value was 3.58%.

`CC(=O)C1(O)CCC2C3CCC4=C(Cl)C(=O)CCC4(C)C3CCC21C` (stereo not given): the “activity, negative = toxicity” value is -28.9%.

On to `CC1CCCN1CCC(C(N)=O)(c1ccccc1)c1ccccc1` (stereo not given), for which the “activity, negative = toxicity” value was -8.22%.

With `CC1CNCCN1c1ccc(Cl)cc1` (stereo not given), the “activity, negative = toxicity” value is 1.1%.

With `CCOc1cccc(=NC2CCCCC2)c2c(C)[nH]c(C)c12`, the Potency was 20.6 µM (active).

For the compound `COc1ccc(NC(=O)N2Cc3ccccc3-n3nncc3C2)cc1`, the “activity, negative = toxicity” value is 14%.

With `CCN1C(=O)NC(=O)C2(CCCC2)C1=O`, the “activity, negative = toxicity” value was 0.17%.

With `COc1cccc(C(c2nnnn2-c2ccc3c(c2)OCCO3)N2CCC3(CC2)C(=O)NCN3c2ccccc2)c1OC` (stereo not given), the Potency is 16.4 µM (active).

Turning to `CCN1C(=O)C(=Cc2c(C)n(CC(=O)NCC3CCCO3)c3ccccc23)C(=O)N(CC)C1=S` (stereo not given), the “activity, negative = toxicity” value is -8.26%.

In the case of `COC1C(O)C(C)OC(OC2CCC3(C=O)C(CCC4C3CCC3(C)C(C5=CC(=O)OC5)CCC43O)C2)C1O` (stereo not given), the Potency is 0.0184 µM (active).

Turning to `CSc1ccc(C(=O)C2CCCN(Cc3ccn[nH]3)C2)cc1` (stereo not given), the “activity, negative = toxicity” value was 13.8%.

For the compound `CCOC(=O)[C@]12Cc3ccccc3[C@H]1N(C1CCCCC1)C(=O)c1cc(OC)ccc12`, the Potency is 3.26 µM (active).

Consider `S=C(NCCc1ccccc1)N1Cc2cc(N3CCOCC3)ccc2-n2nncc2C1`, for which the “activity, negative = toxicity” value was -18.7%.

Consider `Oc1cc2c(cc1O)CN(C(=S)NCCc1ccc(Cl)cc1)CCC2`, for which the “activity, negative = toxicity” value is 5.49%.

Regarding `CC(=O)Cc1ccc(OC(C)C)cc1`, the “activity, negative = toxicity” value is 22.5%.

Take `CC(C)CN1Cc2cc(N3CCCCC3)ccc2-n2nncc2C1`: the “activity, negative = toxicity” value is 0.618%.

In the case of `COC(=O)C1=C(c2ccc(OCc3ccccc3)cc2)C[C@@H]2CC[C@H]1N2C(=O)NCc1cccc(F)c1`, the “activity, negative = toxicity” value is -15%.

Consider `COC(=O)C[C@H]1CC[C@H]2NC[C@@H](O)COC[C@@H]2O1`, for which the “activity, negative = toxicity” value was 22.5%.

For `O=[N+]([O-])c1ccc(Cl)c(Cl)c1`, the “activity, negative = toxicity” value is 24.3%.

For the compound `CC=C(C)C(=O)OC1CCN2CC=C(COC(=O)C(O)(C(C)OC)C(C)(C)O)C12` (stereo not given), the “activity, negative = toxicity” value was 1.21%.

For the compound `CCOC(=O)CNC(=O)N1Cc2cc(N3CCCCC3)ccc2-n2nncc2C1`, the “activity, negative = toxicity” value was 15.5%.

On to `CC12CCC3C(CCC4CC(=O)CCC43C)C1CC(=NO)C2=O` (stereo not given), for which the “activity, negative = toxicity” value is -6.65%.

For the compound `CCOC(=O)[C@]12Cc3cc(OC)ccc3[C@H]1N(C(C)C)C(=O)c1ccccc12`, the Potency was 16.4 µM (active).

Regarding `C[C@]12CCC3C(CC[C@H]4C[C@@H](O)CC[C@]34C)C1C[C@@H](O)[C@H]2O` (stereo not given in full), the “activity, negative = toxicity” value was 7.01%.

Consider `CCCOC(=O)C1C2c3ccccc3C(c3ccccc32)C1C(=O)O` (stereo not given), for which the “activity, negative = toxicity” value was 16.8%.

In the case of `NC(=O)Nc1cccc(C(F)(F)F)c1`, the “activity, negative = toxicity” value was 0.786%.

For `Cc1cc(-c2ccc(N)c(C)c2)ccc1N`, the “activity, negative = toxicity” value is 12.8%.

On to `COc1ccccc1C1=NCc2nnc(CSC)n2-c2ccc(Cl)cc21`, for which the “activity, negative = toxicity” value was -20.5%.

Regarding `COC1=CC=C2[C@H]3Cc4ccc(OC)c5c4[C@@]2(CCN3C)C1O5` (stereo not given in full), the “activity, negative = toxicity” value is -7.32%.

As to `c1cc2c(c(NC3=NCCCS3)c1)CCCC2`, the “activity, negative = toxicity” value is -20.4%.

As for `O=C1NC(=O)N(Cc2ccco2)C(=O)/C1=C\c1ccc(-c2ccc(F)cc2)o1`, the Potency is 18.4 µM (active).

With `COc1cccc(OC)c1C(=O)NC(=S)N1C[C@H]2C[C@H](C1)c1cccc(=O)n1C2`, the “activity, negative = toxicity” value was 6.67%.

`COc1ccc(C(=O)CC2C(=O)N(C)C(=O)N(C)C2=O)cc1`: the “activity, negative = toxicity” value is -2.16%.

As to `CC(=O)Nc1ccccc1C(=O)OCC(=O)c1cccc2ccccc12`, the “activity, negative = toxicity” value was 4.55%.

Turning to `C[C@]12CCC3C(CC[C@H]4C[C@@H](O)CC[C@]34C)C1CC[C@@H]2O` (stereo not given in full), the “activity, negative = toxicity” value is -4.31%.

In the case of `C[C@]12CCC3C(CC[C@H]4[C@H](O)[C@H](O)CC[C@]34C)C1CC[C@@H]2O` (stereo not given in full), the “activity, negative = toxicity” value is 7.82%.

On to `O=c1c2ccccc2nc(/C=C/c2ccco2)n1-c1ccccc1O`, for which the “activity, negative = toxicity” value was -27.3%.

Turning to `COC(=O)N1C(c2ccccc2)C1c1ccccc1` (stereo not given), the “activity, negative = toxicity” value is 22.5%.

Regarding `O=P(OC1=CCCCC1)(c1ccccc1)c1ccccc1`, the “activity, negative = toxicity” value was -14.1%.

`O=C1C2(Cl)C3(Cl)C4(Cl)C(Cl)(Cl)C5(Cl)C3(Cl)C1(Cl)C5(Cl)C24Cl` (stereo not given): the Potency is 16.4 µM (active).

On to `c1cc2c(cc1CCNC1CCCCCC1)OCO2`, for which the “activity, negative = toxicity” value was 5.41%.

With `COc1ccc(C2C=C(C)Oc3c2c(=O)oc2ccccc32)cc1OC` (stereo not given), the “activity, negative = toxicity” value was -5.45%.
